Screen size: about 16,000 compounds; about 5,100 (32%) were called active. About 25% were inconclusive and are not listed. Some of the results follow. A number with no mark means an inactive call. Calls follow the shape of the dose curve; as a rule, active = well fitted curve in the direction sought with a large enough effect; inconclusive = small, poorly fitted or top-dose-only effect, or effect the other way; inactive = no such curve, though single readings can be large or run the other way.
Each compound was assayed against Cytochrome P450 3A4 (Homo sapiens) (UniProt P08684) (assay: Cytochrome panel assay with activity outcomes). Details: recombinant CYP, pro-luciferin dealkylation, luminescence, p450-cyp3a4; series mostly up to 57.1 µM.
Sequence of Cytochrome P450 3A4 (Homo sapiens) (P08684 whole entry, looked up): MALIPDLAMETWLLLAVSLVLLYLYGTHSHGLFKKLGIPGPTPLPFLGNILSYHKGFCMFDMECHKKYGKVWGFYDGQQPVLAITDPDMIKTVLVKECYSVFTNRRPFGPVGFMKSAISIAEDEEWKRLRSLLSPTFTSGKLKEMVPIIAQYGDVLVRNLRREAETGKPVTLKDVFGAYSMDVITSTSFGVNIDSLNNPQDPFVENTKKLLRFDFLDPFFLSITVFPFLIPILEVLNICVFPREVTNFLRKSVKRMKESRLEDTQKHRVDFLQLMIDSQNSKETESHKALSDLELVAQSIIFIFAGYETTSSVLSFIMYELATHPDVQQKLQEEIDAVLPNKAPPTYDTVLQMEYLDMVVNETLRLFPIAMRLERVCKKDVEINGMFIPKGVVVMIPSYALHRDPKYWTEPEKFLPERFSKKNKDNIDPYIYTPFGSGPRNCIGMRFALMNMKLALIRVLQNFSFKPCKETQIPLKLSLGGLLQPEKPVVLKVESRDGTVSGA
In the case of `COc1ccc2[nH]cc(CCNc3ccnc(-c4ccccc4Cl)n3)c2c1`, the AC50 is reported as 2 µM (active). For `CC(=O)Nc1ccc(C2=NN(CC#N)C(=O)SC2)cc1`, the AC50 was “inactive”. `CC(C)Cc1nc(N2CCN(C(=O)c3ccccc3)CC2)c(C#N)c2c1CCC2` was tested, and the AC50 was “inactive”. With `CN(C)C[C@H]1CCC2=C(C1=O)C(c1ccc(Cl)c(Cl)c1)C1=C(CC[C@H](CN(C)C)C1=O)O2` the AC50 was 0.398 µM (active). With `Cc1ccc(NC(=O)c2ccc(NCC3CCCO3)c([N+](=O)[O-])c2)cc1Cl` (stereo unspecified) the activity, negative = inhibition was -6.83% [at 11.4 µM]. For `COc1cc(O)oc1C=Nc1ccc(Cl)cc1`, the AC50 was 15.8 µM (active). With `Cc1ccc(C)c(C(=O)CN2C(=O)c3ccccc3S2(=O)=O)c1` the AC50 was 7.94 µM (active). Work on `c1ccc(NCCSc2nc3ccccc3s2)cc1` yielded an activity, negative = inhibition of -25.9% [at 11.4 µM]. With `CCn1c(=O)[nH]c2cc(Cl)c(Cl)cc21` the AC50 was 12.6 µM (active). In the case of `O=C(NC1CCCC1)c1cnn2c(C(F)(F)F)cc(-c3ccco3)nc12`, the AC50 is reported as 14.1 µM (active). `COc1ccc(CC(=O)O/N=C(\N)Cc2ccc(OC)cc2)cc1` was tested, and the AC50 was 10 µM (active). For `Cc1ccnc(NC(=O)c2cccc(NC(=O)COc3ccccc3)c2)c1`, the activity, negative = inhibition was -4.8% [at 2.29 µM]. With `CNc1ncnc2c1ncn2[C@@H]1O[C@H](CO)[C@@H](O)[C@@H]1O` the activity, negative = inhibition was 10% [at 25.6 µM]. For `O=C(c1c[nH]c(=O)n(-c2ccccc2)c1=O)N1CCc2ccccc21`, the AC50 was “inactive”. `Fc1ccc(COc2ccc(Br)cc2CNCc2ccncc2)cc1` was tested, and the AC50 was 0.562 µM (active). In the case of `NC(=O)c1cc[n+](CC2=C(C(=O)O)N3C(=O)[C@@H](NC(=O)[C@H](c4ccccc4)S(=O)(=O)[O-])[C@@H]3SC2)cc1`, the AC50 is reported as “inactive”. For `O=C(N/N=C\c1ccc(-c2ccccc2[N+](=O)[O-])o1)C1COc2cc3ccccc3cc2O1` (stereo unspecified), the AC50 was 17.8 µM (active). With `N#CCCn1c(=O)c(-c2ccc(Cl)cc2)nc2cnc(N3CCOCC3)nc21` the AC50 was “inactive”. `Cn1c(C[C@@H](O)c2nc3ccccc3n2C)nc2ccccc21` was tested, and the activity, negative = inhibition was -14.4% [at 11.4 µM]. For `Cn1c(CNC(=O)Nc2ccccc2)nnc1SCc1ccccc1`, the AC50 was 14.1 µM (active). With `O=C(NCc1n[nH]c(=S)n1-c1cccc(Cl)c1)c1ccc(S(=O)(=O)N2CCCC2)cc1` the AC50 was 4.47 µM (active). For `COCCN1CN=C(Nc2nc3ccccc3o2)NC1`, the AC50 was “inactive”. Work on `CN(C)CCCNc1ncnc2nc[nH]c12` yielded an activity, negative = inhibition of -8.34% [at 11.4 µM]. For `Cc1ccc(-n2c(-c3ccccc3)cc(=O)nc2C)cc1`, the AC50 was “inactive”. Work on `CCOC(=O)CCN1C(=O)[C@H]2[C@H]3[C@H](O)[C@H](O)C/C(=N/OC[C@@H](O)COCc4ccco4)[C@H]3CC[C@@H]2C1=O` yielded an activity, negative = inhibition of -22.6% [at 11.4 µM]. For `Cc1ccc(NC(=O)Cn2nc([N+](=O)[O-])c(Br)c2C)cc1C`, the activity, negative = inhibition was -24.1% [at 2.29 µM]. With `COc1ccc(N2C(N)=NC(N)=NC2(C)C)cc1` the AC50 was “inactive”. In the case of `COc1ccc([N+](=O)[O-])cc1N(CC(O)CN(CC(C)C)CC(C)C)S(=O)(=O)c1ccccc1` (stereo unspecified), the AC50 is reported as 1.12 µM (active). With `O=C(CO)N/N=C/c1ccccc1F` the AC50 was “inactive”. For `COc1ccccc1CNc1ccnc(-c2c(C)noc2C)n1`, the AC50 was 5.01 µM (active). In the case of `COc1ccc(NC(=O)N2CC[C@@]3(CCCN(C(C)=O)C3)C2)cc1`, the AC50 is reported as “inactive”. `Cc1ccc2c(c1)-c1c(cnn1CC(=O)O)CO2` was tested, and the AC50 was “inactive”. Work on `O=C(O)CCN1C(=S)CSC1=S` yielded an activity, negative = inhibition of -22% [at 11.4 µM]. For `COc1ccccc1C1/C(=C(/O)c2ccccc2)C(=O)C(=O)N1CCO` (stereo unspecified), the AC50 was “inactive”. For `Cc1cccc(NC(=O)CSc2nc3ccccc3c3nc(CCc4c(C)n[nH]c4C)nn23)c1`, the AC50 was 3.55 µM (active). `CCCOc1ccc(N2C(=O)CC(S/C(N)=N/N=C(\C)c3cccs3)C2=O)cc1` (stereo unspecified) showed an activity, negative = inhibition of 7.2% [at 2.29 µM]. For `Cn1c(O)c(C(C#N)=C2N=c3ccccc3=N2)c2ccccc21`, the AC50 was 3.55 µM (active). In the case of `COC(=O)c1sccc1NC(=O)CSc1ccc(Cl)cc1`, the activity, negative = inhibition is reported as -2.63% [at 2.29 µM]. With `FC(F)(F)c1cc(CN2CC3(CCNCC3)C2)cc(C(F)(F)F)c1` the AC50 was “inactive”. With `COc1cccc(-c2cc(N(C)Cc3ccco3)ncn2)c1` the AC50 was 25.1 µM (active). `Cc1nc(C(=O)Nc2ccc(Cl)cc2Cl)nn1-c1cc(OC(C)C)c(Cl)cc1Cl` was tested, and the AC50 was “inactive”. In the case of `CCC/C=C(\CCC)C(NP(=O)(c1ccccc1)c1ccccc1)c1ccc(C(F)(F)F)cc1` (stereo unspecified), the AC50 is reported as 3.16 µM (active). In the case of `CCCCN(C)S(=O)(=O)c1ccc(C(=O)Nc2nnc(CSC)o2)cc1`, the AC50 is reported as “inactive”. With `CN(Cc1ccco1)C(=O)C1CCC(=O)N1Cc1ccc(F)cc1` (stereo unspecified) the AC50 was “inactive”. With `Cn1c(=O)c(C(=O)CN2CCOCC2)c(N)n(Cc2ccccc2)c1=O` the AC50 was “inactive”. With `COc1ccc(CNC(=O)/C=C/c2ccc(OCCCF)cc2)cc1` the AC50 was 5.01 µM (active). In the case of `O=S(=O)(O)c1ccc(-c2nnc(-c3ccccn3)nc2-c2ccc(S(=O)(=O)O)o2)o1`, the activity, negative = inhibition is reported as 6.48% [at 11.4 µM]. For `CCC(=O)NC(=S)Nc1ccc(S(=O)(=O)NC(C)=O)cc1`, the activity, negative = inhibition was 18.1% [at 2.29 µM]. For `O=C(O)COc1ccc(-c2nccc(-c3cccs3)n2)cc1`, the AC50 was “inactive”. With `O=C(NNC(=S)NC(=O)c1cccnc1)c1ccccc1` the activity, negative = inhibition was 1.97% [at 2.29 µM]. Work on `CN(C)CCn1nnnc1SCC1=C(C(=O)O)N2C(=O)[C@@H](NC(=O)Cc3csc(N)n3)[C@@H]2SC1` yielded an activity, negative = inhibition of -0.668% [at 25.6 µM]. With `O=C(O)[C@@H](O)c1ccc(F)cc1` the activity, negative = inhibition was -5.47% [at 11.4 µM]. In the case of `COc1ccc(C2C(C(=O)N3CCOCC3)c3ccccc3C(=O)N2c2ccc(OC)cc2)cc1` (stereo unspecified), the AC50 is reported as 8.91 µM (active). With `Cc1noc(C)c1-c1ccc2ncnc(NCc3cccnc3)c2c1` the AC50 was 2.51 µM (active). With `COc1cccc(-c2ccc3ncnc(N(C)Cc4ccco4)c3c2)c1` the AC50 was 12.6 µM (active). `O=C1[C@H]2[C@H]3[C@H](O)[C@H](O)C/C(=N/OCc4ccccc4)[C@@H]3CC[C@@H]2C(=O)N1Cc1ccc2c(c1)OCO2` was tested, and the AC50 was 2 µM (active). With `NC(=S)Nc1cc2ccccc2c2ccccc12` the AC50 was 15.8 µM (active). `CCCCCCN(CCCCCC)C(=O)Cc1c(-c2ccc(Cl)cc2)[nH]c2ccc(Cl)cc12` was tested, and the AC50 was 12.6 µM (active). In the case of `CCOC(=O)C1=NNC2(c3ccc(Cl)cc3)C(=O)N(c3cc(C)cc(C)c3)C(=O)C12` (stereo unspecified), the AC50 is reported as 2.24 µM (active). With `Cc1cc(C)c(NC(=O)C(C)Sc2nnc(-c3ccco3)n2-c2ccccc2)c(C)c1` (stereo unspecified) the AC50 was 3.55 µM (active). Compound `C[C@@H](N=C(N)N)C(=O)O` has an activity, negative = inhibition of -8.02% [at 11.4 µM].
% is scaled to controls: 0 for no effect and ±100 for the full control effect.
